RGS7-Gao reg: RGS7-Galphao binding modulators, primary screen, biochemical, multiplexed bead flow cytometry | actives lie on both sides | binding response (% of control), % at 10 µM | 220,000 compounds, 0.35% hits | AID 1439, 2008; in the data active means binding response below about 49% or above about 150%; inconclusive means no clear call, values can overlap the other calls; inactive means in between;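 further: fluorescent Galphao held in activated GDP-AlF4 state binding bead-coupled RGS7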
Target sequence (P09471 whole entry, looked up): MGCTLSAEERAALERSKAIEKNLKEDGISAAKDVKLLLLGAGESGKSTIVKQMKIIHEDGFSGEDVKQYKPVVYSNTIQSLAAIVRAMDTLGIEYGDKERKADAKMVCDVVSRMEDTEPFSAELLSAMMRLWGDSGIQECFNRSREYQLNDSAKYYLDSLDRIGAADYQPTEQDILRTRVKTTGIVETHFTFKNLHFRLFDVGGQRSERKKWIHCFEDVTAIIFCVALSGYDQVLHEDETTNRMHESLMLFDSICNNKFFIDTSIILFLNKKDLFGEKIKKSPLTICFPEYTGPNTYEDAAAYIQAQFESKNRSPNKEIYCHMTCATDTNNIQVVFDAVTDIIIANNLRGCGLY
RGS16-Gao HTS: modulators of RGS16 binding to Galphao, primary screen, biochemical, human proteins, multiplexed bead flow cytometry; Regulator of G-protein signaling 16 (Homo sapiens) + Guanine nucleotide-binding protein …; bead-based flow cytometry RGS16-Galphao binding, fluorescence; actives lie on both sides; binding response (% of control), % at 10 µM; 220,000 compounds, 0.38% hits; call rule not given here;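 further: Galphao activated by GDP with aluminum fluoride before binding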
RGS4-Gao reg: modulators of RGS4 binding to Galphao, primary screen, biochemical, multiplexed bead flow cytometry | AID 1415, 2008 | binding response (% of control), % at 10 µM | actives lie on both sides | 220,000 compounds, 0.33% hits; in the data active means binding response below about 49% or above about 150%; inactive means in between;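 further: fluorescent Galphao activated with aluminum fluoride binding bead-coupled RGS4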
Avidin bead fluor: green autofluorescence of compounds with avidin beads – biophysical, 488/530 nm, flow cytometry, artefact control, profiling panel; fluorescence (KMESF) at 10 µM; 220,000 compounds, 0.38% hits; compound fluorescence 488/530 nm; hits give high values; in the data active means fluorescence above about 47
RGS8-Gao: RGS8-Galphao binding modulators, primary screen, biochemical, multiplexed bead flow cytometry. Guanine nucleotide-binding protein G(o) subunit alpha (Homo sapiens), P09471. actives lie on both sides. response (percent of control binding), % at 10 µM. 220,000 compounds, 0.34% hits. AID 1423, 2008; in the data active means response below about 60% or above about 140%; inactive means in between;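 further: Galphao activated as the GDP aluminium fluoride complex binding bead-coupled RGS8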
GSH bead fluor: compound fluorescence on glutathione beads, profiling panel, artefact control, biophysical, 488/530 nm, flow cytometry | GSH beads flow cytometry, compound fluorescence 488/530 nm; hits give high values | fluorescence (KMESF) at 10 µM | 190,000 compounds, 0.25% hits | AID 1776, 2009; in the data active means fluorescence above about 89;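 further: glutathione beads carrying GST-tagged Bcl family fusion proteins plus one bare bead set; values are compound well signal with DMSO vehicle wells as background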
An asterisk follows results filed as active; ? = inconclusive; . = not tested or not shown; [ ] = dose if it differs, or a comment. This is a sample that favours compounds with a hit; in the whole collection about 1.2% have one here.

SMILES	RGS7-Gao reg	RGS16-Gao HTS	RGS4-Gao reg	Avidin bead fluor	RGS8-Gao	GSH bead fluor
COC(=O)C1CCN(C(=O)C(C)Oc2ccc(Cl)cc2Cl)CC1 (stereo unspecified)	138	104	108	57*	102	28
COc1cc(-c2csc(N3CCOCC3)n2)cc(OC)c1OC	102	105	102	7	101	263*
Cc1ccc(/C=C/C(=O)N(Cc2cccs2)C2CCS(=O)(=O)C2)cc1 (stereo unspecified)	?	103	100	8	101	.
O=C(CCCn1c(=O)c2ccccc2n(Cc2ccccc2)c1=O)NCc1ccco1	122	136	127	60*	109	10
CS(=O)(=O)NCc1ccc(C(=O)O)cc1	103	103	100	13	104	18
COc1ccc(C)cc1NC(=O)Nc1ccccc1	104	98	104	13	101	57
O=C(O)C1CCCCC1C(=O)Nc1ccc(Cl)cc1Cl (stereo unspecified)	91	90	90	12	98	14
CCN(CC)c1ccc(/C=C(\C#N)c2nc(-c3cccs3)c(NC(C)=O)s2)cc1	103	102	106	16	102	40
Cc1nc(SCC(=O)NCc2ccccc2)c2oc3ccccc3c2n1	105	100	102	50*	102	24
O=C(CSc1nc(Cc2ccccc2)nc2ccccc12)c1ccc2c(c1)OCCO2	102	96	98	9	99	46
COc1ccc(CCNC(=O)CN(c2ccccc2OC)S(C)(=O)=O)cc1OC	103	107	105	8	104	263*
CCOC(=O)N1CCN(c2cc(NCCO)c([N+](=O)[O-])c3nonc23)CC1	133	97	84	103*	95	21
S=C(NCc1ccncc1)NC1CCCCC1	100	101	101	9	100	10
Cc1ccc(-c2cc(C(=O)N/N=C/c3ccco3)n[nH]2)s1	98	99	101	10	102	11
CC1=CC(C)(C)N(C(=O)CNC2CCCC2)c2cc(C)ccc21	105	111	102	11	106	13
CCOc1ccc(C(=O)Nc2cc(-c3nc4ccccc4[nH]3)ccc2C)cc1[N+](=O)[O-]	120	92	110	65*	97	26
CC[n+]1c(/C=C2/C=C(C)CC(C)(C)C2)sc2ccc(OC)cc21	163*[activator]	284	181*[activator]	95*	115	30
CCOC(=O)c1cnn2c1[nH]c(=O)c1ccccc12	124	110	110	96*	101	49
O=C(COc1ccccc1[N+](=O)[O-])N(Cc1ccccc1)c1ccccn1	?	95	100	12	100	14
Clc1cccc(-c2cc3nc4c(c(N5CCOCC5)n3n2)CCCC4)c1	100	102	100	35	101	19
CC(=O)NC1(C(F)(F)F)NC(=O)N(CC(C)C)C1=O (stereo unspecified)	109	100	101	53*	99	16
COc1ccc(OCC(=O)O/N=C(\N)Cc2ccc(Cl)cc2)cc1	108	100	101	54*	97	22
O=C1CC(c2ccc(F)cc2)CC2=C1C(c1ccc([N+](=O)[O-])o1)Nc1ccccc1N2 (stereo unspecified)	?	104	106	6	104	.
CCOc1ccc(CN2CCN(Cc3[nH]c4ccccc4c3C)CC2CCO)cc1 (stereo unspecified)	102	107	103	11	102	14
O=C(CCCCn1c(=O)c2ccccc2n(Cc2ccc(F)cc2)c1=O)NCc1ccco1	101	99	95	7	98	19
SMILES	RGS7-Gao reg	RGS16-Gao HTS	RGS4-Gao reg	Avidin bead fluor	RGS8-Gao	GSH bead fluor
CCN1C(=O)C2(SC(NC(C)=O)=NN2C(C)=O)c2cc(C)cc(C)c21 (stereo unspecified)	77	8	75	6	76	5
O=C(NCc1ccccc1)C1CCN(S(=O)(=O)N2CCOCC2)CC1	100	101	98	18	99	4
NCCSc1c(-c2ccccc2)[nH]c2ccccc12	-8.4*	-3.3*	5.5*	-1	13*	17
Cc1c(Cc2ccc3c(c2)OCO3)sc(NC(=O)c2ccc3ccccc3c2)c1C(N)=O	35*	11*	20*	1	29*	13
CC1N(O)C(C)(C)C(c2ccccc2)=[N+]1[O-] (stereo unspecified)	84	77	82	3	81	103*
C=C(C)c1cccc(C(C)(C)NC(=O)N2CCN(CC)CC2)c1	98	109	100	32	104	19
CC1Cc2ccccc2N1C(=O)CN1C(=O)C(=O)N(Cc2ccccc2)C1=O (stereo unspecified)	96	105	96	7	98	260*
CC(=O)c1cc(F)ccc1OCC(=O)N1CCN(c2ccc(F)cc2)CC1	99	102	99	25	101	7
Cc1cc(C(C)(C)C)oc1C(=O)Nc1ccc(CC(=O)O)cc1	93	62	93	4	100	239*
CC(C)(C)c1ccc(/C=C/C(=O)Nc2nncs2)cc1	100	102	100	5	102	13
CSc1ccc(Cl)c(C(=O)NCc2ccco2)c1	103	60	95	3	98	250*
CC(C)CNC(=O)c1ccccc1NC(=O)c1ccc(CN2CCOCC2)cc1	102	102	97	48*	102	19
Cc1ccc(SC[C@H](c2ccccc2)N2CCN(CC(C)C)CCC2=O)cc1	?	99	98	11	101	.
CCNc1ccc(S(=O)(=O)N(C)C)cc1NCC(=O)Nc1ccccc1F	104	112	102	13	107	8
CCOc1ccccc1OCCCC(=O)N1CCN(S(=O)(=O)c2ccc(C)cc2)CC1	108	116	108	9	107	256*
Cc1[nH]c2ccccc2c1/C=N/Nc1ccc([N+](=O)[O-])cc1S(=O)(=O)Nc1ccc(Cl)cc1	128	126	131	24	103	16
CCOC(=O)c1c(NC(=O)N/N=C/c2ccccc2OCC)sc(C(C)=O)c1C	90	27	90	5	85	447*
CCOC(=O)Nc1cc(C)ccc1OC	142	92	102	51*	94	27
COc1ccc(OC)c(C2=NOC(C(=O)Nc3ccccc3SC)C2)c1 (stereo unspecified)	98	96	91	12	95	34

Screens deposited in PubChem BioAssay by NMMLSC.
